“And” between values parts separate entries of the source, which are not always exact repeats. Equal values may be shown once. The panel holds about 83,000 compounds, 20% with a hit somewhere; the sample as a whole holds those more often.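 Values shown are percent growth following 48 h exposure of cells in 96-well plates to a single concentration of compound; below 10 was considered active.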 The source made the active and inactive calls.

The results in this text go back to PubChem BioAssay (NCI).

This test relates to HL-60(TB) leukemia. The test is described as follows: NCI-60 one-dose screen, 48 h (100 = growth as untreated, 0 = no growth, -100 = all killed). Particulars: 10 µM unless noted.
For the compound `COC(=O)c1ccc2[nH]c(O)c(C(=Nc3ccc(N(C)C(=O)CN4CCN(C)CC4)cc3)c3ccc(C)cc3)c2c1`, the growth is -55.7% (active).

In the case of `Nc1ccc(N2CCOCC2)cc1`, the growth is 81.8% (inactive).

Turning to `Cc1c(C2=NNC(c3ccc4c(c3)OCO4)C2)[n+]([O-])c2ccccc2[n+]1[O-]` (stereo not drawn), the growth was 90.5% (inactive).

For the compound `CC(=O)OC1Oc2ccccc2-c2oc(=O)c(-c3cc(=O)oc4cc(O)ccc34)cc21` (stereo not drawn), the growth was 47% (inactive).

For `COc1cc(/C=C2\C(=O)N(Cc3ccc(Cl)cc3)c3ccccc32)cc(OC)c1OC`, the growth was -13.5% (active).

`Cn1c(SSc2ccc(-c3cccnc3)n2C)ccc1-c1cccnc1`: the growth was 62.8% (inactive) and -32.2% (active).

With `O=C(CCc1nnc2sc(-c3ccc(Cl)cc3Cl)nn12)c1nc2ccccc2[nH]1`, the growth was 3.48% (active).

In the case of `COc1ccccc1Nc1nnc(-c2ccc(Cl)cc2)o1`, the growth was -9.62% (active).

As to `COc1cc(-c2nc(-c3ccc(-c4nc5ccc(F)cc5[nH]4)cc3)no2)cc(OC)c1OC`, the growth was 13.4% (inactive).

For `C=C(C)[C@@H]1CC[C@]2(C(=O)NCCNCCN)CC[C@]3(C)[C@H](CC[C@@H]4[C@@]5(C)C/C(=C/c6ccncc6)C(=O)C(C)(C)[C@@H]5CC[C@]43C)[C@@H]12`, the growth was 74.1% (inactive).

With `C=CC[Se]C(=O)Cc1c(C)n(C(=O)c2ccc(Cl)cc2)c2ccc(OC)cc12`, the growth was -53.3% (active).

With `Fc1ccc2nc(-c3cc(-c4ccc5c(c4)OCO5)n[nH]3)[nH]c2c1`, the growth was 13.9% (inactive).

With `Oc1c(Cl)cc(Cl)c2ccc(Cn3cc(-c4cc(F)cc(F)c4)nn3)nc12`, the growth is 2.85% (active).
